This is a sample that favours compounds with a hit; in the whole collection about 12% have one here.
G9a inh: G9a (human) methyltransferase inhibition; G9a H3K9 monomethylation, AlphaScreen, 2 h; Potency, µM (titrated, usually from 102 µM), hits mostly inhibitors; 350,000 tested, 8.8% active; AID 504332; also: nearly all actives have a fitted effect of over 75% in size
Target sequence (Q96KQ7 913-1193 limits assumed): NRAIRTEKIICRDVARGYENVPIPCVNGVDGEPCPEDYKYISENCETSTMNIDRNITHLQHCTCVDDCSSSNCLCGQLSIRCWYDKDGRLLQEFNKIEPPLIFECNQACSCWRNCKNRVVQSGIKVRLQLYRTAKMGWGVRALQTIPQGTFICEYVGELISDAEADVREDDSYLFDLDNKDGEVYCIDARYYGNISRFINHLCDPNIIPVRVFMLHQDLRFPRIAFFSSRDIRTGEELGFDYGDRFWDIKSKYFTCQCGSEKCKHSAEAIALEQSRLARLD
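Step 1: enzyme (final 20 nM) with compound, 15 min RT. Step 2: substrate peptide 500 nM and SAM 20 uM, 2 h RT. Step 3: anti-H3K9me1 antibody and AlphaScreen beads, 10 min, then plate read.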
BAZ2B block: blocks human BAZ2B; Q9UIF8; AlphaScreen BAZ2B-H3K14Ac peptide displacement; Potency, µM (doses to about 114 µM), actives largely listed as inhibitors; 360,000 tested, 4.4% active; also: nearly all actives have a fitted effect of over 60% in size
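AlphaScreen displacement of biotin-H3(5-23)K14Ac peptide (50 nM final) from BAZ2B (50 nM final) in PBS pH 7.4, 0.01% Tween-20; complex preformed 30 min RT, then compounds (top 110 uM) 30 min RT, beads 20 min dark.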
HP1b chromo inh: inhibitors of HP1-beta chromodomain binding to methylated histone tails; AlphaScreen HP1-beta / biotin-H3K9me3 peptide binding; Potency, µM (highest dose often 114 µM), hits mostly inhibitors; 390,000 tested, 0.56% active; AID 540317; also: nearly all actives have a fitted effect of over 70% in size
Target sequence (P83916 whole entry, looked up): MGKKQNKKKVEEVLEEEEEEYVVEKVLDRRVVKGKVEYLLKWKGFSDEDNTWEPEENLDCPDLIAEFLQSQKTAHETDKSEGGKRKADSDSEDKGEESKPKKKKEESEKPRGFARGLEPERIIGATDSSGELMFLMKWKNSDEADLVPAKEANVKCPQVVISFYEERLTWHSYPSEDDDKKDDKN
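Compound inhibition of the preformed complex between 50 nM HP1-beta and 50 nM biotinylated H3K9me3 peptide was read by AlphaScreen. Buffer was PBS pH 7.4 with 0.01% Tween-20. Incubations ran 30 min at room temperature, with 10 ug/mL donor/acceptor beads.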
Sfp inh: inhibitors of Bacillus subtilis Sfp phosphopantetheinyl transferase | 310,000 tested, 3.5% active | Q9F4F7 | Potency, µM, hits mostly inhibitors | AID 1490 | Biochemical Sfp PPTase activity, qHTS;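 also: the enzyme is Sfp with the accession as filed and its product quenches rhodamine fluorescence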
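After 15 min at room temperature with compound, 15 nM Sfp received 5 uM rhodamine-CoA plus 12.5 uM BHQ-2-ybbR (50 mM Hepes pH 7.6, 10 mM MgCl2). Rate came from the fluorescence difference over 30 min, ex 525/em 598 nm.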
JMJD2A Tudor inh: JMJD2A Tudor domain (human) inhibition; AlphaScreen JMJD2A-Tudor / H3K4me3 peptide binding; Potency, µM (series often up to 114 µM), hits mostly inhibitors; 390,000 tested, 4.4% active; also: nearly all actives have a fitted effect of over 50% in size
L3MBTL1 inh: blocks human L3MBTL1; AlphaScreen L3MBTL1–H3K9me1 peptide binding; Q9Y468; 230,000 tested, 0.66% active; AID 485360; Potency, µM (series often up to 57.1 µM), usual class: inhibitors; also: nearly all actives have a fitted effect of over 60% in size
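First, the protein-peptide complex forms for 30 min at room temperature (L3MBTL1 50 nM, biotinylated H3K9me1 peptide 75 nM). Next, compounds are pin-transferred and incubated 30 min. Finally, AlphaScreen beads are added and read after 30 min.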
Of the large screens only hits and unclear results are named; the others gave an inactive call. Calls follow the shape of the dose curve; as a rule, active = well fitted curve in the direction sought with a large enough effect; inconclusive = small, poorly fitted or top-dose-only effect, or another doubt; inactive = no such curve, though single readings can be large; an effect the other way counts as inactive or inconclusive.

COc1ccc(OC)c(Nc2nc(N)nc(CSc3nnc(-c4ccncc4)o3)n2)c1	none (no result: HP1b chromo inh, JMJD2A Tudor inh, L3MBTL1 inh)
COCc1c(C(=O)N/N=C/c2c[nH]c3ccccc23)nnn1-c1nonc1N	none (no result: L3MBTL1 inh)
Cc1nc(NCc2ccccc2)c2nc(-c3ccccc3)n(CCCN3CCOCC3)c2n1	none (no result: G9a inh, BAZ2B block, HP1b chromo inh, JMJD2A Tudor inh, L3MBTL1 inh)
Cc1ccc(NC(=O)Cn2cc(S(=O)(=O)N3CCCC3)c(S(=O)(=O)N3CCCC3)c2)cc1C	none (no result: Sfp inh, L3MBTL1 inh)
Oc1ccc(Cl)cc1C1C=C(c2ccc3c(c2)OCO3)NC(c2ccc(C(F)(F)F)cc2)N1 (stereo not given)	none (no result: G9a inh, BAZ2B block, Sfp inh, L3MBTL1 inh)
COC(=O)C1=C(C)NC=C([N+](=O)[O-])C1c1ccc(OC)cc1 (stereo not given)	Sfp inh 14µM
O=C(Nc1nc(=O)c2ccccc2s1)c1ccc(Cl)cc1	G9a inh 4µM, Sfp inh 25µM
O=C(NNc1ccnc2cc(Cl)ccc12)C1CCCCC1	none
CCn1cc(C(=O)O)c(=O)c2cc(F)c(N3CCN(C(=S)NC(=O)c4c(OC)cccc4OC)CC3)cc21	G9a inh 35.5µM, BAZ2B block 56.2µM, JMJD2A Tudor inh inconclusive (no result: L3MBTL1 inh)
CC(Sc1nnc(-c2cccnc2)n1N)C(=O)Nc1ccc2c(c1)OCCO2 (stereo not given)	G9a inh 56µM (no result: Sfp inh)
CSc1nnc(NC(=O)c2ccc3c(c2)OCO3)s1	G9a inh 28.2µM (no result: L3MBTL1 inh)
Cc1sc2nc(SCC(=O)Nc3c(C)n(C)n(-c4ccccc4)c3=O)n(C)c(=O)c2c1C	G9a inh inconclusive, Sfp inh 50µM, JMJD2A Tudor inh inconclusive
CC(=O)c1ccc(NCC(=O)N2CCN(c3ccccc3)CC2)cc1	G9a inh 14.1µM (no result: L3MBTL1 inh)
CC(C)(C)c1ccc(NC(=O)Nc2ccc(OCC(=O)N3CCOCC3)cc2)cc1	JMJD2A Tudor inh inconclusive (no result: L3MBTL1 inh)
CC(=O)c1cccc(NC(=O)Nc2ccccc2)c1	none (no result: L3MBTL1 inh)
CCN(CC(=O)N1CCCC1)S(=O)(=O)c1ccc(OC)cc1	none (no result: G9a inh)
O=C(O)c1cn(C2CC2)c2cc(N3CCN(S(=O)(=O)c4ccc5c(c4)OCCO5)CC3)c(F)cc2c1=O	BAZ2B block 50.1µM, JMJD2A Tudor inh inconclusive
COc1ccc(N2CCN(C(=O)c3cccc(Cn4cc(Cl)cn4)c3)CC2)cc1	G9a inh 18µM, BAZ2B block inconclusive, JMJD2A Tudor inh inconclusive (no result: L3MBTL1 inh)
COc1ccccc1C(=O)NC1(C(F)(F)F)C(=O)NC(C)=C1C#N (stereo not given)	none (no result: Sfp inh, L3MBTL1 inh)
NC(=S)n1[nH]c(-c2ccc([N+](=O)[O-])cc2)c(N=Nc2ccccc2[N+](=O)[O-])c1=O	BAZ2B block 39.8µM, JMJD2A Tudor inh inconclusive
CC(=C/c1ccccc1)/C=N/Nc1nc(N2CCCCC2)nc(N2CCCCC2)n1	none
CCN(CC)CCNC(=O)Cn1nc(C)c2c(C)n(-c3ccccc3)nc2c1=O	none (no result: Sfp inh, L3MBTL1 inh)
S=c1[nH]nc(-c2cccs2)n1/N=C/c1c(Cl)cccc1Cl	G9a inh 1.3µM, JMJD2A Tudor inh inconclusive
CCCOc1ccc(N2C(=O)CC(N3CCCC(C(=O)N4CCCC4)C3)C2=O)cc1 (stereo not given)	G9a inh inconclusive
O=C(Nc1nnc(-c2ccc(Br)cc2)o1)c1cccc(N2C(=O)CCC2=O)c1	BAZ2B block 71µM (no result: Sfp inh)
C#CCOCCOCCOCCNc1nc(N2CCOCC2)nc(N2CCN(C(=O)CCCCCCCCCCNC(=O)[C@@H]([C@H](C)CC)n3cc(CCCCCN)nn3)CC2)n1	BAZ2B block inconclusive, JMJD2A Tudor inh inconclusive (no result: Sfp inh)
O=C(NCCCn1ccnc1)c1cccc(Cl)c1	none (no result: L3MBTL1 inh)
O=C(NCc1cccnc1)C1CC(c2ccccc2O)=NO1 (stereo not given)	G9a inh 25µM, BAZ2B block inconclusive, JMJD2A Tudor inh 50µM
CCOc1ccc(-n2c(=O)c3c4c(sc3n(CC(=O)Nc3cccc(C(F)(F)F)c3)c2=O)CCCCC4)cc1	none (no result: Sfp inh, L3MBTL1 inh)
CC(C(=O)O)n1cc(C#N)c(=O)[nH]c1=O (stereo not given)	none (no result: G9a inh, BAZ2B block, Sfp inh, L3MBTL1 inh)
CCOC(=O)Nc1sc(C)c(C)c1C(=O)OCC	none
COC1=CC(=Cc2c(N)n3nc(CC(=O)N4CCOCC4)sc3nc2=O)C=C(OC)C1=O	G9a inh inconclusive, BAZ2B block 45µM, JMJD2A Tudor inh inconclusive (no result: L3MBTL1 inh)
C=C1CC2C(=O)N(Cc3cc(OC)ccc3OC)C(C(=O)OCC)C1N2C (stereo not given)	none (no result: G9a inh, BAZ2B block, L3MBTL1 inh)
O=C(N/N=C1/C[C@@H](O)[C@@H](O)[C@@H]2[C@@H]3C(=O)N(Cc4ccc5c(c4)OCO5)C(=O)[C@H]3CC[C@@H]12)OCc1ccccc1	none (no result: G9a inh, BAZ2B block, HP1b chromo inh, JMJD2A Tudor inh, L3MBTL1 inh)
O=C1OC(Nc2nccs2)c2ccccc21 (stereo not given)	JMJD2A Tudor inh inconclusive
COC(=O)c1cc(NC(=O)COC(=O)CN2C(=O)C3CC=CCC3C2=O)cc(C(=O)OC)c1 (stereo not given)	none (no result: Sfp inh)
CC(C)(C)c1nnc(NC(=O)c2ccc3c(c2)OCO3)s1	G9a inh 3.5µM, HP1b chromo inh inconclusive, Sfp inh 22µM, JMJD2A Tudor inh 89µM (no result: L3MBTL1 inh)
CCCc1nc(NC(=O)c2ccccc2)nc(NC(=O)c2ccccc2)n1	G9a inh 71µM, L3MBTL1 inh inconclusive
O=C(c1ccc(Sc2cccc(Cl)c2)c([N+](=O)[O-])c1)N1CCN(c2ccccn2)CC1	G9a inh 15.8µM, BAZ2B block inconclusive, HP1b chromo inh inconclusive, JMJD2A Tudor inh inconclusive (no result: L3MBTL1 inh)
Cc1nc(-c2ccccc2)sc1C1(C)CC(c2cccc([N+](=O)[O-])c2)=NO1 (stereo not given)	BAZ2B block inconclusive, JMJD2A Tudor inh inconclusive (no result: L3MBTL1 inh)
O=C(CNC(=O)C12CC3CC(CC(C3)C1)C2)Nc1ncccc1O	none (no result: Sfp inh)
Cc1ccc(-c2ccc3nnc(SCC(N)=O)n3n2)cc1	G9a inh 44.7µM
Cc1cc(N)ccc1S(C)(=O)=O	L3MBTL1 inh 4.47µM
COC(=O)c1nn(-c2ccc(OC)cc2)c(=O)c2c(N)sc(C)c12	G9a inh 10µM, BAZ2B block inconclusive, HP1b chromo inh inconclusive, Sfp inh 35µM, JMJD2A Tudor inh inconclusive
COC(=O)[C@H]1[C@H]2C[C@@H]3c4[nH]c5cc(OC)ccc5c4CCN3C[C@H]2C[C@@H](OC(=O)c2ccc(N)cc2)[C@@H]1OC	G9a inh inconclusive, BAZ2B block 39.8µM, JMJD2A Tudor inh inconclusive (no result: L3MBTL1 inh)
CC(=O)Nc1cccc(NC(=O)CSc2nnc(Cc3cccn3C)n2-c2ccc(F)cc2)c1	G9a inh inconclusive, BAZ2B block inconclusive, JMJD2A Tudor inh inconclusive

Screening data (PubChem)
